The whole screen tested about 2,400 compounds, of which fewer than 10 were called active. No rule for the calls is given here. Only a sample is shown.
biological target: Rac GTPase-activating protein 1 (Homo sapiens) (UniProt Q9H0H5); experiment: MgcRacGAP inhibitors via phosphate release, confirmation, orthogonal assay, biochemical, inorganic phosphate detection, Rac1 (AID 652142); conditions: MgcRacGAP/Rac1F28L GTP hydrolysis, Biomol green phosphate; active compounds read high; concentration not given here
Sequence (Q9H0H5 whole entry, looked up): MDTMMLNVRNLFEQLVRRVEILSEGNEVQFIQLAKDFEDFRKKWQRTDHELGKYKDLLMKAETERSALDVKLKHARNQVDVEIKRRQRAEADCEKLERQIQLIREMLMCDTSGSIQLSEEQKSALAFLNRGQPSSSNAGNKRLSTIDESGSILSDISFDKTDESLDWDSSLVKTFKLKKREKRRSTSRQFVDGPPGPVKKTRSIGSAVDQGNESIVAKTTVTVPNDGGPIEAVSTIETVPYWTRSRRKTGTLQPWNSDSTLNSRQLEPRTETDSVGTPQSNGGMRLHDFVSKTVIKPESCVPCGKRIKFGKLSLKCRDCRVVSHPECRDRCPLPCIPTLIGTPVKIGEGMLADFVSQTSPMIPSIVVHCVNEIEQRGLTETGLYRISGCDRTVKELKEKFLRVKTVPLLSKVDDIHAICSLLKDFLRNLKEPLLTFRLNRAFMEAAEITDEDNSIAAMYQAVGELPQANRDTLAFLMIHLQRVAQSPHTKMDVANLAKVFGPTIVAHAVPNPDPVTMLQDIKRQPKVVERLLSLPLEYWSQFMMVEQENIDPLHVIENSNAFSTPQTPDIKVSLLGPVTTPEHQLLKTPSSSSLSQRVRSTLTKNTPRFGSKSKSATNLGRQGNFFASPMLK

inhibition, inactive:
CN(C)CCCN1c2ccc(O)cc2Sc2ccc(Cl)cc21 30.1%
COc1cc(/C=N/NC(=O)c2cccc(NC(=O)c3ccccc3C)c2)ccc1O 19.3%
C/C(=N\NC(=O)c1ccc(O)cc1)c1ccc2c(c1)Nc1ccccc1S2 28.2%
CCOc1cc(CNc2ccc(N3CCCCC3)cc2)cc(Br)c1OCC(=O)NC(C)(C)C 35.1%
Cc1cc(NS(=O)(=O)c2ccc(Nc3nc(-c4ccc(O)cc4)cs3)cc2)no1 23.8%
COC(=O)c1ccc(NC(=S)Nc2ccc(O)cc2)cc1 34.6%
C[C@H]1CCC/C=C/[C@@H]2C[C@H](O)C[C@H]2[C@H](O)[C@H](S(=O)c2ccc(O)cc2)CC(=O)O1 (stereo not given in full) 47.3%
Cc1[nH]nc(-c2ccc(O)c(C)c2O)c1-c1cnn(-c2ccccc2)c1 36.4%
Cn1c(=O)c2c([nH]c(=S)n2CCCc2ccccc2)n(C)c1=O 26.4%
Oc1ccc(N=Nc2ccccc2)cc1 8.73%
O=C1C=C(Nc2ccc(O)cc2)C(=O)c2ccccc21 25.1%
COc1cc(/C=N/Nc2nn3cnnc3c3ccccc23)ccc1O 26.4%
C/C(CC(=O)Nc1ccc(N(C)C)cc1)=N\NC(=O)c1ccc([N+](=O)[O-])cc1Cl 26.5%
COc1cc(/C=N/n2c(C3CCCCC3)n[nH]c2=S)ccc1O 27.2%
Cc1ccc(NC(=O)CN2CCN(C)CC2)cc1Br 26.9%
CCCCn1c(SCC(=O)c2ccc(O)c(O)c2)nc2ccsc2c1=O 27.5%
CCOC(=O)c1[nH]c2ccc(F)cc2c1NC(=O)c1ccccc1C(=O)O 22.6%
Cc1ccc(/C=N/Nc2ccc(Cl)c(C(=O)O)c2)s1 6.67%
O=C(c1cccnc1)N1CCN(Cc2cccc(Br)c2)CC1 26.8%
COc1ccc(N=C2NC(=O)/C(=C/c3ccc(O)c(OC)c3)S2)cc1 19.7%
Oc1ccc(-c2csc(-c3cccnc3)n2)c(O)c1 14.8%
Cc1nc(N)sc1-c1ccccc1 20.1%
COc1ccc(NC(=O)c2cc3ccc(O)cc3o/c2=N\O)cc1 17.5%
COc1cc(/C=N/NC(=S)Nc2cccc(S(=O)(=O)N(C)C)c2)ccc1O 20.1%
O=C(Nc1n[nH]c(=S)s1)c1ccco1 29.1%
CCc1nc(Nc2ccc(O)cc2)c2oc3ccccc3c2n1 27.8%
CCCCCC(=O)Nc1cc(S(=O)(=O)O)cc2cc(S(=O)(=O)O)cc(O)c12 64.8%
CCOc1ccc(/C=N/NC(=O)NC23CC4CC(CC(C4)C2)C3)cc1O 17.5%
CCn1c(C)nc2cc(C(=O)N/N=C/c3ccc(O)cc3)ccc21 22.6%
COc1ccc(Oc2c(-c3ccc(O)cc3O)n[nH]c2C)cc1 9.67%
C=C(CN(C)C)C(=O)c1cc(OC)c(OC)cc1OC 6.42%
CCn1c(=O)c(C(=O)CN(C)Cc2cccc(OC)c2OC)c(N)n(Cc2ccccc2)c1=O 35.9%
CCOc1ccc2c(ccc(/C=C/c3cc(C)c4cccnc4c3O)[n+]2C)c1 66.1%
CN(C)c1ccc(NC(=O)c2sc(SCC(=O)Nc3nccs3)nc2N)cc1 29.2%
Cc1ccc(NCCN(C)C)c2c(=O)c3cc(O)ccc3sc12 31.1%
C(=N\Nc1nc2ccccc2[nH]1)/c1c[nH]c2ccccc12 4.59%
COc1cc2c(cc1NC(=S)Nc1cccc3ccccc13)oc1ccccc12 21.3%
NS(=O)(=O)c1ccc(Nc2nc(-c3ccc(O)cc3O)cs2)cc1 24.5%
Cc1cc(=O)[nH]c2c(N=Nc3ccc(O)cc3)c(N)nn12 34.3%
CSCCOC(=O)C1=C(C)Nc2ccc(C)cc2S1 29.3%
OCC1CCCN(C(=S)Nc2ccc(Nc3ccccc3)cc2)C1 (stereo not given) 34.4%
COc1cc2c(cc1NC(=S)Nc1cccc(C(F)(F)F)c1)oc1ccccc12 8.84%
COc1cc(/C=N/n2c(-c3cc(C)[nH]n3)n[nH]c2=S)cc(OC)c1OC 1.28%
CCN(CC)c1ccc(C(=C2C=CC(=[N+](CC)CC)C=C2)c2ccc(N(CC)CC)cc2)cc1 90%
COc1cc(C=NNC(=O)c2ccccc2-n2cccc2)ccc1O 22%
COc1cc2c(cc1OC)C1(CCCC1)C(N)=C2C#N 18.7%
CC1CC(=O)N(c2ccc(NCCc3ccc(O)cc3)c([N+](=O)[O-])c2)C1=O (stereo not given) 29.1%
CCN1C(=O)/C(=C2/C=Cc3cc(C)ccc3N2CC)N(C)C1=S 23%
O=C(O)c1c2c(nc3ccccc13)/C(=C/c1ccc(O)cc1)CCC2 19.3%
CN(C)c1ccc(NC2=C(Cl)C(=O)c3ccccc3C2=O)cc1 22%
Cc1ccc(/C(N)=N/OC(=O)N2c3ccccc3Sc3ccccc32)cc1 23.7%
Oc1ccc(Nc2ncnc3ccccc23)cc1 20.3%
CN1/C(=C\C=N\NC(=O)c2ccc(O)cc2)C(C)(C)c2ccccc21 22.5%
O=C(Cn1c(C(=O)NCC2CCCO2)cc2sccc21)c1ccccc1 (stereo not given) 18.4%
Cc1ccc(NC(=O)CCNCc2ccco2)cc1S(=O)(=O)N(C)C 33.8%
CC(NCc1ccc(S(N)(=O)=O)cc1)C(=O)N1c2ccccc2CC1C (stereo not given) 13.9%
O=C(C1=C(O)C(=O)N(c2nc3ccc(Cl)cc3s2)C1c1ccco1)c1ccco1 (stereo not given) 28.7%
C/C(=N\NC(=O)c1ccccc1F)c1ccc2c(c1)Nc1ccccc1S2 20.8%
COc1cc(/C=C2\C(=O)N(C)C(=S)N2C)ccc1O 9.53%
COc1ccc(NC(=O)c2ccc(NC(=O)CN3CCN(c4ccc(O)cc4)CC3)cc2)cc1 18.8%
CN(C)CCNc1ccc(CO)c2oc3ccc(O)cc3c(=O)c12 14.8%
CN(C)c1ccc(/C=C/c2ccc3ccccc3[n+]2C)cc1 41%
Oc1ccc(/C=C/c2ccc3ccccc3n2)cc1 35.5%
O=C1/C(=C\c2ccc(O)cc2)SC(=S)N1/N=C/c1ccc(O)cc1 13.5%
COc1ccccc1C(=O)N1CCN(Cc2cccnc2)CC1 19.7%
CN(C)c1ccc(/C=C2/C[N+](C)(C)C/C(=C/c3ccc(N(C)C)cc3)C2=O)cc1 25.4%
Cc1cc(O)ccc1NC(=O)c1ccccc1 36%
Cc1cc(C)c2nc(C)cc(N/N=C/c3ccc(O)cc3)c2c1 41.9%
COc1cc(/C=C2\SC(=S)N(Nc3ccccc3)C2=O)ccc1O 19.2%
O=C(Oc1ccc(N(C(=O)c2ccncc2)S(=O)(=O)c2cccs2)cc1)c1ccncc1 26.2%
CCOc1cc(/C=C2\C(=O)N(CCc3ccc(OC)c(OC)c3)C(C)=C2C(=O)OC)ccc1O 20.6%
O=C(CN1CCN(c2ccc(O)cc2)CC1)NCC(=O)Nc1ccc(F)c(F)c1F 24.8%
O=C(COc1ccccc1C(=O)N/N=C\c1ccc(O)c(O)c1)N/N=C/c1ccc(O)c(O)c1 8.94%
COc1ccc(NC2CCCN(C(=O)c3ccc4[nH]c(C)c(C)c4c3)C2)cc1 (stereo not given) 17.9%
COc1cc(/C=N/NC(=O)CCn2c3ccccc3c3ccccc32)ccc1O 21%
COCCCNC1=C(C#N)C(=O)NC(c2cccs2)S1 (stereo not given) 40.4%
CN(C)CCNc1ccc(CO)c2sc3ccc(O)cc3c(=O)c12 12.6%
NC(CSS(=O)(=O)O)=NCCC12CC3CC(CC(O)(C3)C1)C2 34.4%
C=CCn1c(SCC(=O)Nc2ccc(N(C)C)cc2)nnc1-c1cccc(C)c1 15.5%
CCOc1cc(-c2nc3ccccc3s2)ccc1O 30.1%
Oc1ccc(/C=N/Nc2nn3cnnc3c3ccccc23)cc1 25.8%
Oc1ccc(/C=N/n2c(-c3ccco3)csc2=Nc2cccnc2)c(O)c1 23.8%
Cc1ccc(S(=O)(=O)c2cc(Nc3ccccc3)ccc2O)cc1 11.6%
Cc1cc(C)n(CC(O)CN2c3ccccc3Sc3ccccc32)n1 (stereo not given) 32.2%
CC(C)C1=Nc2cccc3cccc(c23)N1 22.3%
COc1nc(Nc2ccc(O)cc2)nc(OC(C(F)(F)F)C(F)(F)F)n1 18.1%
Clc1cccc(N/N=C/c2ccc(N3CCOCC3)s2)c1 29.3%
CCOC(=O)C1CCN(Cc2cn[nH]c2-c2ccccc2)CC1 27.9%
CCOc1cc(/C=N/NC(=O)Nc2ccccc2)ccc1O 23.6%
CCOc1cc(/C=C(\C#N)c2[nH]nc(N)c2C#N)ccc1O 29.6%
Cc1cc(-c2ccccc2)nc(N/N=C/c2ccc(O)cc2)n1 18.1%
CCOC(=O)C1=C(C)Nc2ccccc2S1 35.2%
C=CCOc1ccccc1CN1CCCN(C)CC1 22.3%
CCOc1cc(/C=C(\C#N)C(=O)NCC2CCCO2)ccc1O (stereo not given) 23.9%
CN1C(=O)NC(c2ccc(O)cc2)C2=C1CN(c1ccc(O)cc1)C2=O (stereo not given) 24.1%
Cc1ccnc(Nc2nc(-c3ccc(O)c(O)c3)cs2)c1 23.8%
CCOC(=O)c1nc(Nc2ccc(Nc3ccccc3)cc2)c2ccccc2n1 32%
Oc1ccc(NC(=S)N=Nc2c(O)[nH]c3ccc(Br)cc23)cc1 26.7%
CCOC(=O)c1[nH]c2ccccc2c1NC(=S)Nc1cccc(C)c1C 18.1%
CCN(CC)c1ccc(C(=C2C=CC(=[N+](CC)CC)C=C2)c2ccccc2)cc1 28%
CC(C)N=c1scc(-c2ccco2)n1/N=C/c1ccc(O)c(O)c1 27.8%
O=C1CSC(=S)N1Nc1ccccc1 17.3%
CCc1cc(-c2n[nH]c(CCC(=O)O)c2-c2nc3ccccc3n2C)c(O)cc1O 30.8%
Nc1nc(=S)c2[nH]c(=S)[nH]c2[nH]1 35.5%
CC(C(=O)NCC(=O)Nc1ccc(F)c(F)c1F)N1CCN(c2ccc(O)cc2)CC1 (stereo not given) 20.8%
